# From PubChem BioAssay AID1547 (National Center for Advancing Translational Sciences (NCATS), 2009)
# The source made the active and inactive calls.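 The calls were made as follows: active = compound that significantly cut labelled fatty acid release from lipid-loaded liver cells compared with solvent alone; inactive = the rest.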
# Test: Secondary Assay for lipid storage modulators. NEFA Incorporation/Release.
# Settings: AML12 cells, [3H]oleic acid NEFA release, at 5 µM, stronger effect = lower value
# Source text: Data Source: University of Maryland BioAssay Type: Secondary Description: NIH Molecular Libraries Probe Production Centers Network [MLPCN] NIH Chemical Genomics Center [NCGC] Assay Submitter (PI): Carole Sztalryd; GRECC/Geriatrics, Veterans Affairs Medical Center, Department of Medicine, School of Medicine, University of Maryland, Baltimore, Maryland, USA. Beller, Mathias; Max-Planck-Institut fur Biophysikalische Chemie, Germany. NCGC Assay Overview: Storing lipids as a reservoir for energy or the anabolism of elementary metabolites is a common feature of probably all cells and is conserved from bacteria to humans. The universal cellular lipid storage organelle is the so-called lipid storage droplet (LD). Although ubiquitous, LDs share a simple structure composed of a hydrophobic core that harbors the storage lipids, which is shielded by a droplet-specific phospholipid monolayer to which proteins are attached. The current model of LD biogenesis involves an incorporation of the lipid core into the membrane leaflets of the endoplasmic reticulum (ER) followed by a subsequent budding-like maturation of a LD, which ultimately pinches off. Once released, LD volume can increase by localized lipogenesis or fusion of existing droplet. Storage lipids are re-mobilized enzymatically by lipase activity. Lipase regulation in the adipocyte is heavily studied and involves multiple components including catecholamine signaling, the LD-associated proteins Perilipin and comparative gene identification (CGI-58) and at least two lipases named hormone sensitive lipase (HSL) and adipocyte triglyceride lipase (ATGL). LD regulation outside of the adipocyte is poorly understood and only few components are known. However, there is an urgent need to learn more about ectopic fat depots as mislocalized storage of lipids, for example in the liver or muscle, is an eminent health problem associated with insulin resistance or the metabolic syndrome. We developed a laser-scanning cytometer assay to enable 1,536-well screening and combined the results of the small molecules screen with an RNAi database based on lipid storage. […]
# Assay Protocol Summary: Measurements of NEFA released from lipid droplets or incorporated into the TG fraction were performed as previously described. […] Lipolysis was determined by measuring radioactivity released into the media in 1 h. […] Lipids were extracted by the Bligh-Dyer method, and 10% of the total lipid was analyzed by thin layer chromatography. AML12 cells treated with or without specific siRNAs were additionally incubated with either vehicle (DMSO), 5 uM of Exo1 (12.5 mg/ml DMSO), or BFA (10 mg/ml DMSO) during the time of radioactivity release into the media (2 h). NEFA incorporation into the TG fraction and NEFA release are calculated as […]/mg protein. […]
compound,measurement,setting,value
COC(=O)c1ccccc1NC(=O)c1ccc(F)cc1,NEFA release change,,-0.35 nmol/mg (active)
same,NEFA release change,gammaCOP siRNA treatment,-0.3 nmol/mg
same,NEFA release change,measured here: ATGL siRNA treatment,-0.63 nmol/mg
same,NEFA release change,measured here: control siRNA treatment,-0.47 nmol/mg
